Bioassay records (PubChem BioAssay)
KB-3-1 cytotox = kills parental KB-3-1 adenocarcinoma cells | KB-3-1 viability, CellTiter-Glo ATP luminescence, 72 h | hit rate 1.4% among 400,000 | Potency, µM (titrated, usually from 46.1 µM), most hits filed as cytotoxic; further: on the % scale 0 is the no-effect control and ±100 the full control effect; nearly all actives have a fitted effect of over 60% in size
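Viability of parental KB-3-1 cells, measured by CellTiter-Glo luminescence, followed a 72 h incubation at 37 °C with pinned compounds in phenol-red-free DMEM containing 10% FBS.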
ELG1 DNA repair = inhibitors of ELG1-dependent DNA repair in HEK293T cells; hit rate 2.3% among 330,000; HEK293T ELG1-luciferase reporter, luminescence, 16 h; DNA damage induced by 5-fluorouridine; Potency, µM (titrated, usually from 46.1 µM), without a hit: at the top dose activity change, negative = inhibition, hits mostly inhibitors; further: on the % scale 0 is the no-effect control and ±100 the full control effect; nearly all actives have a fitted effect of over 55% in size
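5-Fluorouridine DNA damage + compound/DMSO, 2,000 cells/well, 16 h, 37 °C/5% CO2. ONE-Glo, 30 min RT, luminescence. Readout = decrease in reporter signal.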
MCF10A rereplic = inducers of DNA re-replication in MCF 10A breast cells; MCF 10A DNA re-replication, Hoechst nuclear intensity, 48 h; Potency, µM (doses to about 46.1 µM), for inactives: at the highest dose activity, positive = re-replication, most hits filed as activators; hit rate 2.9% among 350,000; further: % of control where 0% means no effect; nearly all actives have a fitted effect of over 50% in size
KB-V1 cytotox = KB-V1 MDR subline cytotoxicity; Potency, µM (doses to about 46.1 µM), actives largely listed as cytotoxic; hit rate 3.4% among 400,000; KB-V1 MDR cells viability, CellTiter-Glo, 72 h; further: on the % scale 0 is the no-effect control and ±100 the full control effect; nearly all actives have a fitted effect of over 60% in size
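Compound-treated KB-V1 multidrug-resistant cells, 72 h, 37 degrees C; viability by CellTiter-Glo. Fitted qHTS curves give the values.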
SW480 rereplic = DNA re-replication induction in SW480 cells; SW480 DNA re-replication, Hoechst DNA content imaging, 48 h; Potency, µM (top dose mostly 46.1 µM), inactives show at the top dose re-replication activation, usual class: activators; hit rate 1.8% among 340,000; AID 624297; further: % of control where 0% means no effect; nearly all actives have a fitted effect of over 55% in size
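Cells (250 per well) received 23 nL compound or DMSO by pin tool and were kept 48 hr at 37 C, 5% CO2. Nuclei were then stained with Hoechst for 40 min and scanned for DNA content.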
* = called active by the depositor; i = inactive; ? = inconclusive; · = no result shown; [ ] = remark or other dose. An excerpt weighted towards active compounds, which were near 8.1% of everything screened. The call rests on the fitted dose curve; in most records, active means well fitted curve in the direction sought with a large enough effect; inconclusive means small, poorly fitted or top-dose-only effect, or another doubt; inactive means no such curve, though single readings can be large; an effect the other way counts as inactive or inconclusive. Potency means the concentration at half of the fitted maximal effect.

SMILES	KB-3-1 cytotox	ELG1 DNA repair	MCF10A rereplic	KB-V1 cytotox	SW480 rereplic
O=C(NC1CCCCC1)C(c1cccnc1)N(C(=O)CCl)c1ccc(F)cc1 (stereo not given)	i	20.6µM*	18.4µM*	16.4µM*	2.06µM*
CCOC(=O)N1CCN(C(=O)CSCc2nc(-c3ccccc3C)oc2C)CC1	i	?	6.4%	18.4µM*	-4.1%
CC(=O)Nc1ccc(OCC(=O)Nc2ccc(Cl)c(S(=O)(=O)N3CCOCC3)c2)cc1	·	5.8µM*	·	·	·
CCOC(=O)C(=O)N(C)c1c(CC)nc2c(OCc3cccc(OC)c3)cccn12	i	·	·	i	·
COc1ccccc1Cc1c(-c2cccc(Br)c2)nc2ccc(Cl)cn12	i	·	·	i	·
Cc1oc(-c2ccc(-c3ccccc3)cc2)nc1CN1CCN(CC(=O)N(C)C)CC1	i	?	3.5%	i	-38.4%
CC[C@]1(c2ccccc2C)ON(c2ccccc2C(F)(F)F)C1=O	i	5.7%	29.7%	i	-0.4%
O=C(NCCCN1CCCC1=O)C(=O)NCC1OCCN1S(=O)(=O)c1ccc(Cl)cc1 (stereo not given)	i	-1.7%	-1.8%	i	-3.2%
COC1=CCC2([N+](=O)[O-])CN(CCO)CC1([N+](=O)[O-])C2 (stereo not given)	i	4.2%	-0.4%	i	-1.9%
CN1CCCC1CCOC(C)(c1ccccc1)c1ccc(Cl)cc1 (stereo not given)	i	·	13.5%	?	7.08µM*
Cc1nc2cc(-c3ccccc3)nn2c(C)c1CCC(=O)NCc1cccc(Cl)c1	i	·	·	i	·
OCCC1CN(Cc2cnc(-c3cccc4ccccc34)nc2)CCN1C1CCCCC1 (stereo not given)	i	-5.5%	9.0%	i	1.84µM*
Cn1cc([N+](=O)[O-])c(C(=O)Nc2nc(-c3ccc(Cl)cc3)cs2)n1	6.51µM*	2.06µM*	5.17µM*	13µM*	5.8µM*
Cc1ccc(S(=O)(=O)C2(C(=O)N3CCN(c4cc(C)ccc4C)CC3)CC2)cc1	i	25.9µM*	3.3%	i	21.6%
CCOc1ccc(CNc2nc3nc(C)c(Cc4ccccc4)c(=O)n3[nH]2)cc1	i	·	·	i	·
COc1cc(CNc2ccc(N3CCCCC3)cc2)ccc1OCC(=O)NC(C)(C)C	?	9.2µM*	-1.7%	?	-0.3%
CCN(CC)c1ccc(/C=N/NC(=O)c2nnn(-c3nonc3N)c2C(C)C)c(O)c1	1.3µM*	25.6%	18.4µM*	i	23.1µM*
Cc1ccc(F)c(S(=O)(=O)NC(=O)C2(C)CCN2C(=O)c2cccc3ccccc23)c1 (stereo not given)	i	·	·	i	·
O=C(Cc1cccc2ccccc12)NNC(=O)Nc1cccc(Cl)c1	i	1.3%	?	i	0.2%
Cc1ccc(C(=O)NC(=S)N2CCN(c3cc(C)ccc3C)CC2)cc1	i	?	?	?	-5.5%
O=C(CN1CCSc2ccccc21)NCc1ccccc1F	i	·	·	i	·
COc1ccc(CCn2c(=N)c(S(=O)(=O)c3ccccc3)cc3c(=O)n4ccccc4nc32)cc1	i	-4.7%	3.66µM*	i	6.2%
Cc1cccc(NC(=S)NC2CCCCCC2)c1C	i	-0.1%	11.0%	18.4µM*	-0.2%
Cc1c(NC(=O)c2cccc(NC(=O)C(C)Oc3ccccc3)c2)c(=O)n(-c2ccccc2)n1C (stereo not given)	i	·	·	i	·
CCCCn1c(NCc2cc(Br)ccc2O)nc2ccccc21	i	·	·	i	·
SMILES	KB-3-1 cytotox	ELG1 DNA repair	MCF10A rereplic	KB-V1 cytotox	SW480 rereplic
CCCCNc1ccc2c3c(cccc13)C(=O)N(CCCC)C2=O	i	?	7.31µM*	?	20.6µM*
O=C(C(=O)N1CCC(Cc2ccccc2)CC1)c1ccccc1Br	i	·	·	i	·
CCC(C)Sc1ccc([C@@H]2[C@H]3C(=O)N(CC)C(=O)[C@H]3[C@]3(C(=O)OC)CCCCN23)cc1 (stereo not given in full)	?	-26.9%	8.4%	10.3µM*	?
Cc1ccc(NC(=S)NNC(=O)Nc2ccccc2)cc1	i	?	-3.5%	i	-0.4%
CC(=O)Nc1cc(-c2ccc(C(=O)N3CCOCC3)cc2)cn2c(-c3ccc(S(C)(=O)=O)cc3)cnc12	i	·	·	i	·
COc1cccc(Nc2nnc(SCC(=O)Nc3sccc3C(N)=O)s2)c1	?	14.6µM*	?	i	-13.4%
O=C(c1cnc(N2CCN(c3ncccn3)CC2)c2ccccc12)N1CCN(c2ccccn2)CC1	i	?	?	20.6µM*	-6.6%
Cc1cc(C)nc(SCC(=O)Nc2ncc(C(F)(F)F)cc2Cl)n1	?	1.6%	13.4%	i	0.8%
Cc1ccccc1OCC(O)CN1CCN(CCN2C(=O)c3cccc4cccc(c34)C2=O)CC1 (stereo not given)	?	23.1µM*	15.0%	?	10.0%
CCNC(=S)N(Cc1cc2cccc(C)c2[nH]c1=O)C1CCCC1	?	?	1.4%	18.4µM*	-145.8%
Cc1ccc(NC(=O)Cn2c(=O)n(Cc3ccc4c(c3)OCO4)c(=O)c3ccccc32)c(C)c1	i	·	·	?	·
COc1ccc(C)c(-n2c(=O)n(Cc3ccccc3)c(=O)c3[nH]cnc32)c1	i	-3.6%	1.0%	i	-24.7%
C=CCSC(=C(C#N)C#N)c1cc2c([nH]1)CCCC2	18.4µM*	?	?	?	?
O=C(C[n+]1cc(Br)cc(Br)c1)c1ccc(I)cc1	?	·	·	i	·
Cc1ccc(CSCC(=O)N/N=C/c2ccc(OCC(=O)Nc3ccc(C)cc3)cc2)cc1	i	?	?	?	-5.5%
COCCn1c(-c2ccc(-c3ccccc3Cl)o2)nc2c1c(=O)[nH]c(=O)n2CC(C)C	i	?	11.6µM*	i	?
COc1cccc(C(=O)NCCS(=O)(=O)NCCCc2ccccc2)c1	i	-1.4%	-5.3%	16.4µM*	-2.8%
O=C(Cn1cnc2c(cnn2-c2ccccc2)c1=O)Nc1cc(S(=O)(=O)N2CCOCC2)ccc1Cl	i	23.1µM*	14.0%	i	0.3%
Cc1cc(C)c(NC(=O)CNC(=O)CN(C)Cc2ccc(Br)s2)c(C)c1	i	-4.9%	1.8%	16.4µM*	-3.3%
COC(=O)c1cccc(Cn2nc(C)c([N+](=O)[O-])c2C)c1	i	-17.7%	3.6%	?	0.3%
O=C(COC(=O)c1ccccc1-c1nc2ccccc2s1)Nc1ccccc1C(F)(F)F	i	23.1µM*	13.3%	i	-4.4%
CN(C)c1ccc(/C=C(\C#N)c2ccccc2)cc1	?	?	3.66µM*	?	3.66µM*
CSc1ccc(CCNC(=O)c2nn(C)c3c2CS(=O)(=O)c2ccccc2-3)cc1	i	25.9µM*	-6.3%	i	-11.7%
CCOP(=O)(OCC)c1nc(-c2ccccc2Cl)oc1N1CCOCC1	i	-1.7%	?	?	-17.7%
CCOC(=O)N1CCN(C(=O)c2ccc3c(=O)n(Cc4ccc(Cl)cc4)c(=S)[nH]c3c2)CC1	23.1µM*	8.2µM*	?	13µM*	-4.4%
